# Results published in the supplement of paper PMC5919970.
# Where a name gives a salt, the structure may show the parent alone. In all, about 2,000 compounds were measured (“fractional viability relative to vehicle”: median about 0.92, lowest 2% from about 0.11 on). Many of the other results were omitted from the sample, so the lowest values are more common in it than they were.
# Tested on: TYKNU
# Test: fractional viability relative to vehicle; TYKNU is a high-grade serous ovarian cancer line; higher = less growth inhibition
# Conditions: 72 h, genotype: OPA1 knockout (sgOPA1 #2)
# Summary of the method: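 TYKNU control cells or lentiCRISPRv2 knockout derivatives were plated at 500 cells per well in duplicate into drug-stamped 384-well plates holding a ~2100-compound library at 2 or 10 μM. Culture was in RPMI 1640 with 10% FBS at 37 °C in 5% CO2, with 72 h of drug treatment. Viability was measured by Cell Titer Glo luminescence, and the averaged duplicate treatment wells were normalised to duplicate control wells at the same plate position.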
Structure (SMILES),fractional viability (2uM),fractional viability (10uM)
CCCC(=O)Nc1cccc(NC(=O)c2ccccc2Br)c1,1,1.07
COCC[n+]1c2c(n(Cc3cnccn3)c1C)C(=O)c1ccccc1C2=O [YM155 (Sepantronium Bromide)],0.06,0.0555
Cc1cc(CS(=O)(=O)c2ccccc2)cc(OCc2ccc(CN3CCC[C@@H]3CO)cc2)c1,0.843,0.875
O=C(c1cncc(Br)c1)N1CCC(N2CCCC2)CC1,0.797,0.838
CN1CCN(Cc2ccc(Nc3ncc(Cl)c(Nc4ccccc4S(=O)(=O)N(C)C)n3)cc2)CC1,0.451,0.421
CCN(CC)CCCC(C)Nc1c2ccc(Cl)cc2nc2ccc(OC)cc12 (stereo not drawn) [Quinacrine 2HCl],0.837,0.105
COC(=O)c1ccc2c(c1)NC(=O)/C2=C(\Nc1ccc(N(C)C(=O)CN2CCN(C)CC2)cc1)c1ccccc1 [Nintedanib (BIBF 1120)],1.32,0.372
CC(=O)c1cc([N+](=O)[O-])c(Sc2cccc(Cl)c2Cl)s1,0.895,0.2
Cc1cc(Cn2cnc3c2CC(C(=O)O)N(C(=O)C(c2ccccc2)c2ccccc2)C3)ccc1N(C)C (stereo not drawn),0.986,0.95
CNc1cccc(CCOc2ccc3c(c2)CN(CC(F)(F)F)C(=O)[C@H](CC(=O)O)C3)n1,0.781,0.671
NC(=O)c1noc([C@H](CCCC2CCCCC2)CC(=O)NO)n1,1.1,0.853
COc1cc(/C=C/C(=O)N2CCC=CC2=O)cc(OC)c1OC [Piperlongumine],0.31,0.085
CCCCC(F)(F)[C@@]1(O)CC[C@H]2[C@@H](CC(=O)[C@@H]2CCCCCCC(=O)O)O1 [Lubiprostone],0.935,1.03
"C/C=C1\NC(=O)[C@H]2CSSCC/C=C/[C@H](CC(=O)N[C@H](C(C)C)C(=O)N2)OC(=O)[C@H](C(C)C)NC1=O [Romidepsin (FK228, Depsipeptide)]",0.0685,0.0492
Cc1ccc(NC(=O)Nc2cc(C(F)(F)F)ccc2F)cc1Nc1ccc2c(c1)NC(=O)/C2=C\c1ccc[nH]1,0.83,0.932
CN(CCOc1ccc(NS(C)(=O)=O)cc1)CCc1ccc(NS(C)(=O)=O)cc1 [Dofetilide],1.08,0.78
CCOC(=O)N[C@@H]1CC[C@@H]2[C@@H](C1)C[C@H]1C(=O)O[C@H](C)[C@H]1[C@H]2/C=C/c1ccc(-c2cccc(F)c2)cn1 [Vorapaxar],0.913,1.06
COc1cc2ncnc(Oc3ccc(CC(=O)Nc4cnn(C(C)C)c4)cc3)c2cc1OC,0.949,0.942
O=C(O)C(Cc1c[nH]c2ccccc12)N1C(=O)c2ccccc2C1=O (stereo not drawn),0.905,0.771
COc1cc2c(cc1OC)CN(CCc1ccc(NC(=O)c3cc(OC)c(OC)cc3NC(=O)c3cnc4ccccc4c3)cc1)CC2 [Tariquidar],0.891,0.459
COc1cc(O)c(CC=C(C)C)c(O)c1C(=O)/C=C/c1ccc(O)cc1 [Xanthohumol],0.841,0.772
[I-].[K+] [Potassium Iodide],1.07,0.971
O=C(Nc1cccc(Cl)c1)c1ccccn1,1.19,1.02
Cc1cncc(CN2CCC(=C3c4ccc(Cl)cc4CCc4cccnc43)CC2)c1 [Rupatadine Fumarate],1.06,0.915
